# Measurements reported in PubChem BioAssay (NCATS).
# Inconclusive results are not listed. A call without a number means that no potency is given here. Activity calls are given as the source filed them. Calls come from the whole dose curve.
# Assay: Primary qHTS for Huh7 cytotoxicity: counterscreen for inhibitors of MERS-S pseudotyped particle cell entry (AID 1479147)
# Details: cell viability read-out; series mostly up to 57.1 µM
row,SMILES,Potency
1,N#C/C(=C1/SC[C@@H](c2ccc(Cl)cc2Cl)S1)n1ccnc1,inactive
2,CN1CCCCC1CCN1c2ccccc2Sc2ccc(S(C)=O)cc21 (stereo not drawn),inactive
3,CC(C)(C)c1ccc(C(=O)CCCN2CCC(OC(c3ccccc3)c3ccccc3)CC2)cc1,inactive
4,Clc1ccc(C(Cn2ccnc2)OCc2c(Cl)cccc2Cl)c(Cl)c1 (stereo not drawn),inactive
5,C#C[C@]1(OC(C)=O)CC[C@H]2[C@@H]3CCC4=C[C@@H](OC(C)=O)CC[C@@H]4[C@H]3CC[C@@]21C,inactive
6,Clc1ccc2c(c1)CCc1cccnc1C2=C1CCNCC1,inactive
7,C=C1C[C@H]2[C@@H]3C=C(C)C4=CC(=O)CC[C@]4(C)[C@H]3CC[C@]2(C)[C@@]1(OC(C)=O)C(C)=O,inactive
8,CCCCc1cc2ccccc2c(OCCN(C)C)n1,inactive
9,CC(=O)c1ccc2c(c1)N(CCCN1CCC(CCO)CC1)c1ccccc1S2,inactive
10,COc1ccc(CN2CCN(C(c3ccc(F)cc3)c3ccc(F)cc3)CC2)c(OC)c1OC,inactive
11,COc1cc(N)c(Cl)cc1C(=O)NC1CCN(Cc2ccccc2)CC1,inactive
12,CCN(CC)CCOC(=O)C1(c2ccccc2)CCCC1,inactive
13,COc1ccc2c(c1)C(=O)N(CCc1ccc(S(=O)(=O)NC(=O)NC3CCCCC3)cc1)C(=O)C2(C)C,inactive
14,CCCCCOc1ccccc1/C(=C\SC)n1ccnc1,inactive
15,COc1ccccc1N1CCN(CC(O)COc2cccc3ccccc23)CC1 (stereo not drawn),inactive
16,COC(=O)[C@H]1[C@H]2C[C@@H]3c4[nH]c5cc(OC)ccc5c4CCN3C[C@H]2C[C@@H](OC(=O)/C=C/c2ccc(O)c(OC)c2)[C@@H]1OC,inactive
17,CN(C)CCCN1c2ccccc2Sc2ccccc21,inactive
18,CO[C@@H]1[C@@H](O[C@@H]2O[C@H](C)[C@@H](O[C@H]3C[C@@](C)(O)[C@@H](O)[C@H](C)O3)[C@H](N(C)C)[C@H]2O)[C@@H](CC=O)C[C@@H](C)[C@@H](O[C@@H]2CC[C@H](N(C)C)[C@@H](C)O2)/C=C/C=C/C[C@@H](C)OC(=O)C[C@H]1OC(C)=O,inactive
19,NS(=O)(=O)c1cc2c(cc1Cl)NCNS2(=O)=O,inactive

row,SMILES,Potency
1,O=C(c1ccc(F)cc1)C1CCN(CCn2c(=O)[nH]c3ccccc3c2=O)CC1,inactive
2,O[C@@H](COc1cccc2ncccc12)CN1CCN(C2c3ccccc3[C@@H]3[C@H](c4ccccc42)C3(F)F)CC1 (stereo partly drawn),inactive
3,CCCCCCCCCCCCCCCCCCOCC(O)CO (stereo not drawn),inactive
4,CC(=O)c1ccc2c(c1)N(CCCN(C)C)c1ccccc1S2,inactive
5,C=C1C(=C/C=C2\CCC[C@]3(C)[C@@H]([C@H](C)/C=C/[C@@H](O)C4CC4)CC[C@@H]23)C[C@@H](O)C[C@@H]1O,inactive
6,COc1cccc(CCc2ccccc2OCC(CN(C)C)OC(=O)CCC(=O)O)c1 (stereo not drawn),inactive
7,OCCN1CCN(CCCN2c3ccccc3C=Cc3ccccc32)CC1,inactive
8,CCCOC(C(=O)OC1CCN(C)CC1)(c1ccccc1)c1ccccc1,inactive
9,COC(=O)C1=C(C)NC(C)=C(C(=O)OC(C)(C)CN(C)CCC(c2ccccc2)c2ccccc2)C1c1cccc([N+](=O)[O-])c1 (stereo not drawn),inactive
10,CC(C)C[C@@H]1[C@H](c2ccccc2)OC(=O)N1CCCN1CCCCCC1,inactive
11,CC1(C)CCC(C)(C)c2cc(NC(=O)c3ccc(C(=O)O)cc3)ccc21,inactive
12,CN1CCC(OC(c2ccccc2)c2ccccc2)CC1,inactive
13,c1ccc(CNCCNCc2ccccc2)cc1,inactive
14,CC(=O)O[C@]1(C(C)=O)CC[C@H]2[C@@H]3C=C(Cl)C4=CC(=O)CC[C@]4(C)[C@H]3CC[C@@]21C,inactive
15,CC/C(=C(/CC)c1ccc(O)cc1)c1ccc(O)cc1,inactive
16,CN(C)CCOc1ccccc1Cc1ccccc1,inactive
17,C[C@@H](CN(C)C)CN1c2ccccc2Sc2ccccc21,inactive
18,NC(=NCCCCCCN=C(N)/N=C(\N)Nc1ccc(Cl)cc1)/N=C(\N)Nc1ccc(Cl)cc1,inactive
19,Clc1ccc(Cn2c(CN3CCCC3)nc3ccccc32)cc1,inactive
